The values that follow come from PubChem BioAssay (NCATS).

What all share (assay): qHTS profiling for inhibitors of Plasmodium falciparum proliferation (AID 504749); also: nearly all actives have a fitted effect of over 60% in size
Common to all, as to conditions: P. falciparum in erythrocytes, SYBR Green DNA, 72 h; series mostly up to 28.7 µM
Background: In qHTS, concentration-response curves come from the screen itself.

One assay has as its system CP201. An outline of the steps:
(§1)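 P. falciparum-infected erythrocytes (0.3% parasitemia, 2.5% hematocrit final) were exposed to compounds for 72 h at 37 C in 5% CO2, then lysed with SYBR Green buffer overnight at room temperature; parasite DNA fluorescence was normalized to artemisinin and DMSO controls.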

The next assay has as its system CP237. An outline of the steps:
as §1

Another assay relates to CP238. The procedure, abridged: as §1
In a further assay the test system is CP250. An outline of the steps: as §1
Another assay has as its system CP252. The procedure, abridged:
as §1

A further assay has as its system CP256. The procedure, abridged:
as §1

The test system of another assay is CP260. The procedure, abridged: as §1
In another assay the test system is CP262. The procedure, abridged: as §1
The test system of a further assay is CP265. The procedure, abridged:
as §1

In a further assay the test system is CP266. The procedure, abridged:
as §1

For a further assay, the system named is CP268. An outline of the steps: as §1
The test system of a further assay is CP286. An outline of the steps:
as §1

The test system of a further assay is CP291. An outline of the steps: as §1
Another assay concerns CP203. The procedure, abridged:
as §1

The next assay relates to CP211. An outline of the steps:
as §1

The next assay relates to CP217. An outline of the steps: as §1
The test system of the next assay is CP247. The procedure, abridged:
as §1

The subject of another assay is CP269. An outline of the steps:
as §1

A further assay has as its system CP297. An outline of the steps:
as §1

Another assay deals with CP215. The procedure, abridged: as §1

The structures appear in SMILES notation. Inconclusive results are not listed. Activity calls are given as the source filed them. Calls follow the shape of the dose curve; as a rule, active = well fitted inhibition curve with a large enough effect; inconclusive = small, poorly fitted or top-dose-only effect; inactive = flat fitted curve, though single readings scatter.
Potency is read from the fitted curve at half-maximal effect.

For `COc1cc(C(=O)NS(=O)(=O)c2ccccc2C)ccc1Cc1cn(C)c2ccc(NC(=O)OC3CCCC3)cc12`, the Potency entry in the assay on CP201, in the assay on CP237, in the assay on CP238, in the assay on CP250, in the assay on CP252 and with CP256 was “inactive” in each case. The Potency result in the assay on CP260, in the assay on CP262, in the assay on CP265, in the assay with CP266, in the assay with CP268 and in the assay with CP286 was “inactive” throughout. For the same compound, in the assay with CP291, the Potency result was “inactive”.
In the case of `O=c1[nH]c(=O)n(C2CCCO2)cc1F` (stereo not given), the Potency entry with CP201, with CP203, in the assay on CP211, in the assay on CP217, in the assay on CP237 and with CP238 was “inactive” each time. For the same compound, the Potency entry with CP247, in the assay with CP250, in the assay on CP252, in the assay on CP256, with CP260 and in the assay with CP262 was “inactive” throughout. Also, the Potency result in the assay on CP265, in the assay with CP266, with CP268, in the assay with CP269, with CP286 and in the assay on CP291 was “inactive” throughout. For the same compound, in the assay on CP297, the Potency result is “inactive”.
Regarding `Nc1ccn([C@@H]2O[C@H](CO)[C@H](O)C2(F)F)c(=O)n1`, the Potency with CP201 is 2130 nM (active); in the assay on CP203, 2690 nM (active); in the assay with CP211, 2390 nM (active); in the assay with CP215 it was 6010 nM (active); in the assay with CP217, 4470 nM (active); with CP237, 3550 nM (active). Further, the Potency in the assay on CP238 was 3980 nM (active); with CP247, 1410 nM (active); in the assay with CP250 it was 5010 nM (active); in the assay with CP252, 3550 nM (active); in the assay with CP256 it was 1580 nM (active); in the assay with CP260, 3980 nM (active). In addition, the Potency in the assay with CP262 was 2690 nM (active); in the assay on CP265, 3980 nM (active); in the assay with CP266 it was 4780 nM (active); in the assay on CP268, 6010 nM (active); in the assay on CP269, 4780 nM (active); in the assay with CP286 it was 3980 nM (active). For the same compound, the Potency in the assay on CP291 is 4260 nM (active); in the assay with CP297 it was 6750 nM (active).
Take `CC1(C)O[C@@H]2C[C@@H]3[C@H]4C[C@@H](F)C5=CC(=O)C=C[C@]5(C)[C@@]4(F)[C@@H](O)C[C@]3(C)[C@]2(C(=O)CO)O1`: the Potency result with CP217, in the assay with CP237, with CP238, with CP247, with CP250 and in the assay on CP252 was “inactive” in each case. The Potency entry with CP256, in the assay on CP260, with CP262, in the assay with CP265 and in the assay with CP286 was “inactive” in each case.
`CC(C)(C)NC(=O)[C@H]1CN(Cc2cccnc2)CCN1C[C@@H](O)C[C@@H](Cc1ccccc1)C(=O)N[C@H]1c2ccccc2C[C@H]1O`: the Potency in the assay with CP201 is 16900 nM (active); in the assay on CP215, 15100 nM (active); with CP217 it was 11200 nM (active); with CP237, 8910 nM (active); in the assay with CP247, 11200 nM (active); in the assay with CP252 it was 12600 nM (active). For the same compound, the Potency with CP269 is 13500 nM (active); in the assay with CP291 it was 15100 nM (active). In addition, the Potency result with CP262 was “inactive”.
On to `COc1c(N2C[C@@H]3CCCN[C@H]3C2)c(F)cc2c(=O)c(C(=O)O)cn(C3CC3)c12`, for which the Potency entry in the assay on CP201, with CP203, with CP211, in the assay with CP215, in the assay on CP217 and with CP238 was “inactive” in each case. The Potency entry in the assay on CP247, in the assay on CP250, with CP252, with CP256, in the assay with CP260 and in the assay on CP262 was “inactive” throughout. Moreover, the Potency result in the assay with CP265, with CP266, in the assay on CP269, with CP286, with CP291 and in the assay with CP297 was “inactive” each time.
Take `O=C(O)CO.[NH2-].[NH2-].[Pt+2]`: the Potency entry in the assay on CP201, with CP203, with CP211, with CP215, in the assay on CP217 and in the assay with CP237 was “inactive” in each case. For the same compound, the Potency entry in the assay on CP238, with CP247, with CP250, in the assay on CP252, in the assay with CP256 and in the assay on CP260 was “inactive” each time. For the same compound, the Potency result with CP262, in the assay with CP265, with CP266, in the assay on CP268, in the assay with CP269 and with CP286 was “inactive” each time. For the same compound, the Potency entry in the assay on CP291 and in the assay on CP297 was “inactive” each time.
With `CC[C@H]1CN2CCc3cc(OC)c(OC)cc3[C@H]2C[C@@H]1C[C@@H]1NCCc2cc(OC)c(OC)cc21`, the Potency in the assay on CP201 is 675 nM (active); in the assay with CP203, 379 nM (active); in the assay with CP211 it was 675 nM (active); in the assay on CP215 it was 536 nM (active); in the assay on CP217, 708 nM (active); in the assay on CP237, 126 nM (active). Moreover, the Potency with CP238 was 316 nM (active); in the assay on CP247, 398 nM (active); in the assay on CP250 it was 316 nM (active); with CP252, 562 nM (active); with CP256, 355 nM (active); with CP260, 126 nM (active). The Potency is 757 nM (active) in the assay on CP262; 447 nM (active) in the assay with CP265; 675 nM (active) with CP266; 426 nM (active) in the assay with CP268; 301 nM (active) in the assay with CP269; 158 nM (active) in the assay with CP286. Besides, the Potency in the assay with CP291 is 269 nM (active); in the assay with CP297, 379 nM (active).
As to `CN1c2cc(O)c(N=NC(N)=O)cc2CC1S(=O)(=O)O` (stereo not given), the Potency result in the assay with CP201, in the assay with CP203, in the assay with CP211, with CP215, with CP217 and with CP237 was “inactive” in each case. For the same compound, the Potency entry in the assay on CP238, with CP247, in the assay with CP250, in the assay on CP252, in the assay on CP256 and in the assay with CP260 was “inactive” each time. The Potency result with CP262, with CP265, in the assay on CP266, in the assay on CP268, in the assay with CP269 and in the assay with CP286 was “inactive” in each case. The Potency result in the assay on CP291 and in the assay on CP297 was “inactive” in each case.
